# Screening results as filed in PubChem BioAssay.
# Most compounds without a hit are left out; they make up all but 2.4% or so of the library.
# NRP1-CendR mod: modulators of CendR peptide binding to human neuropilin-1. O14786. FAM-RPARPAR peptide binding to NRP-1, fluorescence polarization. inhibition, % at 25 µM. 360,000 tested, 0.85% active. AID 602438;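 active means inhibition or corrected inhibition above about 18%, plus a signal ratio from 0.5 to 1.5, limit read from the data, passing the limit was not always enough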
# APOBEC3A inh: human APOBEC3A DNA deaminase inhibition. AID 493011. P31941. recombinant A3A, FAM/TAMRA ssDNA deamination fluorescence. inhibition, % at 20 µM. 330,000 tested, 0.41% active;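 active means at least 40% inhibition at 20 µM here, with at most 30% in a related deaminase screen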
# Target sequence (P31941 whole entry, looked up): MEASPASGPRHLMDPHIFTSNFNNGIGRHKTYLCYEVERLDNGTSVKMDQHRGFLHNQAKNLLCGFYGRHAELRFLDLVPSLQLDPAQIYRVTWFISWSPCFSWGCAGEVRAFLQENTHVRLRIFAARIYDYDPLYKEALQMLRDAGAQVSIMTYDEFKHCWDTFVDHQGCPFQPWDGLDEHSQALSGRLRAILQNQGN
# APOBEC3G inh: APOBEC3G (human) deaminase inhibition; recombinant A3G, ssDNA deamination FAM/TAMRA fluorescence; inhibition, % at 20 µM; 330,000 tested, 0.28% active; AID 493012;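 active means inhibition of at least 40% at 20 µM, with no more than 30% in the related APOBEC3A deaminase screen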
# Target sequence (Q9HC16 whole entry, looked up): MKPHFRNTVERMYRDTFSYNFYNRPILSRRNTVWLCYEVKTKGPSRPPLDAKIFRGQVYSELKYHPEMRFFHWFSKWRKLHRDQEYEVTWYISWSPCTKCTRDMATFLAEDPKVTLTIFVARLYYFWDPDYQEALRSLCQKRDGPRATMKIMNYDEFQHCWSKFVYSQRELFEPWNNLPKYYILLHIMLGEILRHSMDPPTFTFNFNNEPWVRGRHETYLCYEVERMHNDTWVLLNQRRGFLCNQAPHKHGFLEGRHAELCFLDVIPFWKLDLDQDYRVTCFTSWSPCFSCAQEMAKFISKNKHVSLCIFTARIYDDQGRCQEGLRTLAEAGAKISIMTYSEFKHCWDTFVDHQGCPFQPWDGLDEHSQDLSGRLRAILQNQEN
# ADAM17 inh: inhibitors of human ADAM17; inhibition, % at 6.95 µM; 370,000 tested, 0.83% active; P78536; recombinant ADAM17, EDANS/DABCYL FRET peptide cleavage; AID 720648;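 active means inhibition above the mean of compounds lying between control limits plus 3 SD, set per campaign, cut at about 8.5% in these data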
# ADAM10 inh: inhibitors of human ADAM10; O14672; recombinant ADAM10, EDANS/DABCYL FRET peptide cleavage, 3 h; inhibition, % at 7 µM; 370,000 tested, 0.62% active; AID 720582;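 active means inhibition above a per-campaign cutoff equal to the mean of compounds falling between control-based bounds plus 3 SD, cut at about 20% in these data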
# A number is an active result; - = inactive; . = no result given; ! = repeats disagree.
SMILES,NRP1-CendR mod,APOBEC3A inh,APOBEC3G inh,ADAM17 inh,ADAM10 inh
C=CCn1c(O)c(C(CC)=NCCC2=CCCCC2)c(=O)[nH]c1=O,29.8,-,-,-,-
C=CCN1C(=O)C2(C(C(=O)OCC)=C(N)Oc3ccccc32)c2c1c1ccccc1oc2=O (centres undefined),43.7,-,-,-,-
COC(=O)C1=C(c2cccc(C#N)c2)C[C@@H]2CC[C@H]1N2C(=O)NC1CCCCC1,-,-,-,-,-
CC(NC(=O)OCc1ccccc1)P(=O)(Oc1ccccc1)Oc1ccccc1 (centres undefined),.,.,.,-,-
C=CC[N+]1(C)C2CCC1CC(O)C2 (centres undefined),21.3,-,-,-,-
O=[N+]([O-])c1ccc(Nc2ccccc2)cc1,-,-,-,-,-
Cn1cc(C(=O)OCC(=O)Nc2ccccc2)c2ccccc21,21.3,-,-,-,-
CCCC(=O)N1c2ccc(Cl)cc2C(c2ccccc2)=NCC1C(=O)NC(C)(C)C (centres undefined),.,.,.,-,-
COC(=O)C1=C(c2ccccc2)C[C@@H]2CC[C@H]1N2C,25.0,-,-,-,-
C=C[C@@H]1C2=CCOC(=O)C2=CO[C@H]1O[C@@H]1O[C@H](CO)[C@@H](O)[C@H](O)[C@H]1O,24.4,-,-,-,-
O=C(c1c[nH]c2ccc(S(=O)(=O)N3CCOCC3)cc2c1=O)N1CCC2(CC1)OCCO2,28.3,-,-,-,-
C[N+]1(C)C2CC[C@H]1CC(OC(=O)C(CO)c1ccccc1)C2 (some centres undefined),-,-,-,-,-
COC(=O)C1=C(c2ccc(-c3ccccc3)c(F)c2)C[C@@H]2CC[C@H]1N2C(=O)N1CCC(C)CC1,25.4,-,-,-,-
CCOC(=O)CC[C@@H]1CC[C@]2(CCCN(Cc3cccnc3)C2)O1,.,.,.,-,-
COC(=O)C1=C(c2ccc(OC(F)(F)F)cc2)C[C@@H]2CC[C@H]1N2C(=O)NCc1ccco1,.,.,.,-,-
CC[C@@H](CO)NC(=O)[C@@H]1C=C2c3cccc4[nH]cc(c34)C[C@H]2N(C)C1,-,.,.,-,-
CCn1cc(C(=O)N2CCC3(CC2)OCCO3)c(=O)c2cc(S(=O)(=O)N3CCCC3)ccc21,-,-,-,-,-
C=C1C(=O)C(C)=C2C(=O)N3Cc4[nH]c5ccccc5c4CC3(C(=O)OC)C12 (centres undefined),.,.,.,-,-
C=CCn1c(O)c(C(CC)=NCCCO)c(=O)[nH]c1=O,-,-,-,-,-
Clc1ccc(-c2nc3ccc(Cl)cn3c2CN2CCOCC2)cc1,49.5,-,-,-,-
CCCCN1CCN(C(=O)COc2cc(=O)n(C)c3ccccc23)CC1,.,.,.,-,-
CC(C)(C)C(=O)N1Cc2cc(N3CCCCC3)ccc2-n2nncc2C1,-,.,.,-,-
COC(=O)C1=C[C@H]([C@@H](C)[C@H](OC)c2ccccc2Br)[C@@H]2[C@H]1c1ccccc1N2C,.,.,.,-,-
CN1CC[C@@]2(C)c3cc(O)ccc3N(C)[C@@H]12,27.5!,.,.,-,-
CC[N+]12CCC(CC1)C(=C(c1ccccc1)c1ccccc1)C2,-,-,-,-,-
SMILES,NRP1-CendR mod,APOBEC3A inh,APOBEC3G inh,ADAM17 inh,ADAM10 inh
CC(C)(C)NC(=O)C1CN=C(c2ccccc2)c2cc(Cl)ccc2N1C(=O)C1CCC1 (centres undefined),.,.,.,-,-
COC(=O)C1=C(c2cccc(C#N)c2)C[C@@H]2CC[C@H]1N2C(=O)NC(C)C,21.6,-,-,-,-
O=C(NCCN1CCC2(CC1)C(=O)NCN2c1ccccc1)c1ccccc1F,.,.,.,-,-
O=C(O)CC1OCC=C2CN3CCC45C6=CC(=O)C(=O)C([N+](=O)[O-])=C6NC4C1C2CC35 (centres undefined),25.2,.,.,.,.
CCN1CC=C(c2c[nH]c3ccccc23)CC1,30.6,-,-,-,-
COC(=O)C1=C(c2ccc(S(C)(=O)=O)cc2)C[C@@H]2CC[C@H]1N2C,35.1,-,-,-,-
CCC(CO)NC(=O)C1C=C2c3cccc4[nH]cc(c34)CC2N(C)C1 (centres undefined),49.1,-,-,-,-
COC1CC=C2CCN3CCC4=C(CC(=O)OC4)C23C1 (centres undefined),.,.,.,-,-
O=C(NCCN1CCC2(CC1)C(=O)NCN2c1ccccc1)c1ccc2ccccc2c1,.,.,.,-,-
COC(=O)c1ccccc1-n1c(C)nc2ccccc2c1=O,-,-,-,-,-
Cc1cc(N2CCNC[C@H]2C)ccc1N1CC[C@H](O)C1,.,.,.,-,-
Cc1c(NP(=O)(C(C)(C)C)C(C)(C)C)c(=O)n(-c2ccccc2)n1C,21.1,-,-,-,-
O=C(O)CC1OCC=C2CN3CCC45c6ccccc6NC4C1C2CC35 (centres undefined),-,-,-,-,-
CCCNC(=O)N1[C@H]2CC[C@@H]1C(C(=O)OC)=C(c1ccc(S(C)(=O)=O)cc1)C2,-,-,-,-,-
COC(=O)C1=C(c2ccccc2OCc2ccccc2)C[C@@H]2CC[C@H]1N2C(=O)NCc1ccc(F)cc1,22.2,-,-,-,-
CC12CCCCC1N(O)CN2O (centres undefined),23.1,-,-,-,-
COC(=O)C1=C(c2ccc(F)cc2OCc2ccccc2)C[C@@H]2CC[C@H]1N2C(=O)NC1Cc2ccccc2C1,-,-,-,10.2,-
Cc1c(P(=S)(c2ccccc2)c2ccccc2)c2ccccc2n1C,.,.,.,-,-
O=C(O)CCl,.,.,.,-,-
CNc1ccc2nc3ccccc3[n+](C)c2c1,29.1,-,-,-,-
c1ccc(Nc2ccc(Nc3ccccc3)cc2)cc1,28.9,-,-,-,-
Cc1c(P(=S)(c2ccccc2)c2ccccc2)[n+]2ccccc2n1C,34.2!,.,.,-,-
O=C1C2CCN(CC2)C1Cc1ccc(OCCOc2ccccc2)cc1 (centres undefined),28.4,-,-,-,-
CNC(=O)OCCc1nccn1C,-,-,-,-,-
CCCNC(=O)N1[C@H]2CC[C@@H]1C(C(=O)OC)=C(c1ccc(OC(F)(F)F)cc1)C2,29.2,-,-,-,-
SMILES,NRP1-CendR mod,APOBEC3A inh,APOBEC3G inh,ADAM17 inh,ADAM10 inh
COC(=O)C1=C(c2cccc(OC)c2OC)C[C@@H]2CC[C@H]1N2C(=O)NCc1ccc(F)cc1,27.3,-,-,-,-
Clc1ccccc1CNC1CN2CCC1CC2 (centres undefined),25.7,-,-,-,-
Brc1ccc2c(c1)-n1nncc1CNC2,.,.,.,-,-
Cc1ccc(C(=O)C2CN3CCC2CC3)cc1 (centres undefined),26.0,-,-,-,-
Clc1cc(Cl)cc(CN2Cc3ccccc3-n3nncc3C2)c1,.,.,.,-,-
CC[C@@H](CO)NC(=O)[C@@H]1C=C2c3cccc4c3c(cn4C)C[C@H]2N(C)C1,40.9,-,-,-,-
